Test results taken from the supplement of paper PMC3334620.
The full ranking holds about 33,000 sequences; the median of “E-score (-0.5 to 0.5)” is about -0.056, and the highest 2% start at about 0.38. The list comes from a sample in which the highest values are over-represented; it also holds similar and randomly drawn sequences.

The sequences below were run against Stb4 (UniProt P50104) (assay: PBM E-score (8-mer binding enrichment) (E-score (-0.5 to 0.5)); higher = stronger / more preferred TF binding). Conditions: protein concentration: 200 nM; construct: GST-DNA-binding domain.
Chain of UniProt P50104 (P50104 whole entry, the tested form may be a part): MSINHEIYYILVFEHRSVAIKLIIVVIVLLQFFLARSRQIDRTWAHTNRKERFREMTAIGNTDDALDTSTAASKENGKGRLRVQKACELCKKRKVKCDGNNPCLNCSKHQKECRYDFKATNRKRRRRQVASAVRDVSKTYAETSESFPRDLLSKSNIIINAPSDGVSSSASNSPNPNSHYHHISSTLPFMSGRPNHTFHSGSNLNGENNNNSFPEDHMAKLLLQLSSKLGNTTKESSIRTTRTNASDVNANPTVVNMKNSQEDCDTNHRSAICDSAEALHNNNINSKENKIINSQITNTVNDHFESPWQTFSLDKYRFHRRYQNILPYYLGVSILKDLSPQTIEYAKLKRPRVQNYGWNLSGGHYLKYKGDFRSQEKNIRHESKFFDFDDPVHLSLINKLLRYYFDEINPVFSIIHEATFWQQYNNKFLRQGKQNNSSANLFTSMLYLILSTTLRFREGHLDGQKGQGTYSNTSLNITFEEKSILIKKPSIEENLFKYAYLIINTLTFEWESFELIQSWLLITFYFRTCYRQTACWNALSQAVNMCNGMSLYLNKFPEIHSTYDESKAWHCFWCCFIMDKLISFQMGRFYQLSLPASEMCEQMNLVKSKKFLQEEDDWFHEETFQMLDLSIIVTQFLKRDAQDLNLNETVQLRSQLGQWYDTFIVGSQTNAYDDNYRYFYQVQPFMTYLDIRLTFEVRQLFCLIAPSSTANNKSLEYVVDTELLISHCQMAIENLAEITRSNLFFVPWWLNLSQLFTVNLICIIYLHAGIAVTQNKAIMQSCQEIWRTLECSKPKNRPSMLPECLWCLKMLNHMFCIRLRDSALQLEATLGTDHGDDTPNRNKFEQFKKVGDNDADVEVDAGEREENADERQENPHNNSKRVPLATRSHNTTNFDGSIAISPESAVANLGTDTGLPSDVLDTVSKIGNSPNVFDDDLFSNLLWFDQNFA
Method: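 Universal 'all 10-mer' protein binding microarrays (Agilent AMADID 015681) probed with GST-tagged S. cerevisiae TFs (full-length or DBD) made by in vitro transcription/translation (PURExpress), about 100-200 nM. Bound TF was detected with fluorescent anti-GST. Each ungapped 8-mer (which stands for itself and its reverse complement) is scored by the PBM enrichment score (E-score), a modified Wilcoxon-Mann-Whitney statistic from -0.5 to +0.5, computed with the Universal PBM Analysis Suite. Scale: above 0.35 generally sequence-specific binding.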

Q: How did the “PBM E-score” value turn out when GATCCCAC was run?
A: -0.00608

Q: AATTCGGC was tested. Which “PBM E-score” value did it give?
A: 0.357

Q: With CCTTTTCC as the sequence, how does the “PBM E-score” value read?
A: 0.0594

Q: GACGGATC was tested. Which “PBM E-score” value did it give?
A: 0.265

Q: Which “PBM E-score” value does the source give for ACCTCGGA here?
A: 0.463

Q: TACCGGTA was tested. Which “PBM E-score” value did it give?
A: 0.149

Q: For GCTTCCAA, which “PBM E-score” value is on record?
A: -0.147

Q: With GCTGACGA as the sequence, how does the “PBM E-score” value read?
A: -0.346

Q: For ATATTCGA, which “PBM E-score” value is on record?
A: 0.0718

Q: For AAGGGCAA, which “PBM E-score” value is on record?
A: 0.158

Q: CCCAATCC was tested. Which “PBM E-score” value did it give?
A: 0.0104

Q: How did the “PBM E-score” value turn out when GGTGAGTA was run?
A: -0.183

Q: Which “PBM E-score” value does the source give for AGTCCGAG here?
A: 0.371

Q: How did the “PBM E-score” value turn out when GGTTCCCA was run?
A: -0.0962

Q: How did the “PBM E-score” value turn out when ACCGGACG was run?
A: 0.146

Q: With GCGGGTCA as the sequence, how does the “PBM E-score” value read?
A: 0.0978

Q: Which “PBM E-score” value does the source give for TCATCCAA here?
A: -0.191

Q: ACACCGTG was tested. Which “PBM E-score” value did it give?
A: 0.106

Q: With CACCCGAA as the sequence, how does the “PBM E-score” value read?
A: 0.436

Q: Which “PBM E-score” value does the source give for CAATCTGA here?
A: -0.0386

Q: With GACGAAGC as the sequence, how does the “PBM E-score” value read?
A: -0.142

Q: Which “PBM E-score” value does the source give for CGGGCGAA here?
A: 0.158

Q: CAATAGGG was tested. Which “PBM E-score” value did it give?
A: -0.163

Q: How did the “PBM E-score” value turn out when CGAGATAG was run?
A: 0.00411

Q: With ACCTTCGA as the sequence, how does the “PBM E-score” value read?
A: -0.171

Q: Which “PBM E-score” value does the source give for ACTTCGGC here?
A: 0.392

Q: For GTAACGGA, which “PBM E-score” value is on record?
A: 0.281

Q: For TAATCCGA, which “PBM E-score” value is on record?
A: 0.39

Q: How did the “PBM E-score” value turn out when ATCGGGAG was run?
A: 0.367

Q: Which “PBM E-score” value does the source give for GAGCCGAC here?
A: 0.296

Q: With ACCCGGGC as the sequence, how does the “PBM E-score” value read?
A: 0.326

Q: How did the “PBM E-score” value turn out when GCTTCGGA was run?
A: 0.439

Q: With CCTTCCGA as the sequence, how does the “PBM E-score” value read?
A: 0.451

Q: With ACTAGGAC as the sequence, how does the “PBM E-score” value read?
A: -0.0716

Q: For ATCCGGAC, which “PBM E-score” value is on record?
A: 0.336

Q: With AACATTCA as the sequence, how does the “PBM E-score” value read?
A: -0.00804

Q: For ACCCGGAA, which “PBM E-score” value is on record?
A: 0.433

Q: Which “PBM E-score” value does the source give for ACAGCTTC here?
A: 0.0141

Q: Which “PBM E-score” value does the source give for GACCCATC here?
A: 0.0784

Q: Which “PBM E-score” value does the source give for GGAGGTAC here?
A: 0.112

Q: How did the “PBM E-score” value turn out when TCGGGAAA was run?
A: 0.443

Q: How did the “PBM E-score” value turn out when GATCCGGA was run?
A: 0.421

Q: Which “PBM E-score” value does the source give for CCGGGGTA here?
A: 0.155

Q: For GTCGGCAA, which “PBM E-score” value is on record?
A: 0.368

Q: How did the “PBM E-score” value turn out when AACCAAGA was run?
A: -0.0962

Q: ACTTCCCG was tested. Which “PBM E-score” value did it give?
A: 0.354

Q: CATTCGCC was tested. Which “PBM E-score” value did it give?
A: -0.0759

Q: How did the “PBM E-score” value turn out when CTTCGTCA was run?
A: -0.177

Q: Which “PBM E-score” value does the source give for TTCTACAA here?
A: -0.129

Q: CGCGGCGC was tested. Which “PBM E-score” value did it give?
A: 0.106

Q: Which “PBM E-score” value does the source give for ATAACCGC here?
A: 0.0841

Q: How did the “PBM E-score” value turn out when CCCGGAAA was run?
A: 0.39

Q: GCGAAGTA was tested. Which “PBM E-score” value did it give?
A: -0.0361

Q: With GCCGACGA as the sequence, how does the “PBM E-score” value read?
A: 0.285

Q: ACCTCGAG was tested. Which “PBM E-score” value did it give?
A: -0.0838

Q: AGTTAAAA was tested. Which “PBM E-score” value did it give?
A: 0.045

Q: How did the “PBM E-score” value turn out when CCGTCGGC was run?
A: 0.329

Q: Which “PBM E-score” value does the source give for GCGCGACC here?
A: -0.0286

Q: GGACCCGA was tested. Which “PBM E-score” value did it give?
A: 0.386

Q: With CATTCGGA as the sequence, how does the “PBM E-score” value read?
A: 0.383

Q: How did the “PBM E-score” value turn out when CTCTGAAC was run?
A: -0.174

Q: How did the “PBM E-score” value turn out when ATTCTCCG was run?
A: 0.264

Q: With GTCCCGAC as the sequence, how does the “PBM E-score” value read?
A: 0.376

Q: CATCGCCA was tested. Which “PBM E-score” value did it give?
A: -0.0625

Q: With CAATGCCA as the sequence, how does the “PBM E-score” value read?
A: -0.241

Q: Which “PBM E-score” value does the source give for GACGGAAC here?
A: 0.317

Q: For ACGAATCG, which “PBM E-score” value is on record?
A: 0.0102

Q: How did the “PBM E-score” value turn out when AGTTTCCC was run?
A: 0.132

Q: With AATGACGC as the sequence, how does the “PBM E-score” value read?
A: -0.238

Q: How did the “PBM E-score” value turn out when GGCGGAAC was run?
A: 0.356

Q: Which “PBM E-score” value does the source give for CCCGGACA here?
A: 0.264

Q: How did the “PBM E-score” value turn out when AATCCGCG was run?
A: 0.127

Q: With ACTATACG as the sequence, how does the “PBM E-score” value read?
A: 0.00583

Q: Which “PBM E-score” value does the source give for ATCCGGAT here?
A: 0.459

Q: How did the “PBM E-score” value turn out when CACGCTCG was run?
A: 0.119

Q: With TATCCCAA as the sequence, how does the “PBM E-score” value read?
A: 0.0571

Q: CGGATATA was tested. Which “PBM E-score” value did it give?
A: 0.452

Q: How did the “PBM E-score” value turn out when GATGTGGC was run?
A: -0.0114

Q: CACGGGTA was tested. Which “PBM E-score” value did it give?
A: 0.333

Q: CGCAAGAA was tested. Which “PBM E-score” value did it give?
A: 0.0756

Q: With GCCCACGC as the sequence, how does the “PBM E-score” value read?
A: -0.168

Q: Which “PBM E-score” value does the source give for ATGGGTGG here?
A: -0.0789

Q: How did the “PBM E-score” value turn out when TCGGTAAA was run?
A: 0.433

Q: With CTCGGTAC as the sequence, how does the “PBM E-score” value read?
A: 0.383

Q: Which “PBM E-score” value does the source give for AGAGAACT here?
A: -0.114

Q: With GGGAACTA as the sequence, how does the “PBM E-score” value read?
A: 0.183
